PubChem BioAssay (NCATS)
Inconclusive results are not listed. Entries that show only a call come without a potency. Unmarked numbers belong to inactive results. Active and inactive are the calls of the source. The call rests on the fitted dose curve; in most records, active means well fitted curve in the direction sought with a large enough effect; inconclusive means small, poorly fitted or top-dose-only effect, or another doubt; inactive means no such curve, though single readings can be large; an effect the other way counts as inactive or inconclusive.

Experiments:
[1] = target: Rap guanine nucleotide exchange factor 3 (Homo sapiens) (UniProt O95398); experiment: Confirmatory qHTS for antagonist of cAMP-regulated guanine nucleotide exchange factor 3 (EPAC1) (AID 1645880); further: nearly all actives have a fitted effect of over 55% in size; further: potency means the concentration at half of the fitted maximal effect
Rap guanine nucleotide exchange factor 3 (Homo sapiens), sequence (O95398 whole entry, looked up): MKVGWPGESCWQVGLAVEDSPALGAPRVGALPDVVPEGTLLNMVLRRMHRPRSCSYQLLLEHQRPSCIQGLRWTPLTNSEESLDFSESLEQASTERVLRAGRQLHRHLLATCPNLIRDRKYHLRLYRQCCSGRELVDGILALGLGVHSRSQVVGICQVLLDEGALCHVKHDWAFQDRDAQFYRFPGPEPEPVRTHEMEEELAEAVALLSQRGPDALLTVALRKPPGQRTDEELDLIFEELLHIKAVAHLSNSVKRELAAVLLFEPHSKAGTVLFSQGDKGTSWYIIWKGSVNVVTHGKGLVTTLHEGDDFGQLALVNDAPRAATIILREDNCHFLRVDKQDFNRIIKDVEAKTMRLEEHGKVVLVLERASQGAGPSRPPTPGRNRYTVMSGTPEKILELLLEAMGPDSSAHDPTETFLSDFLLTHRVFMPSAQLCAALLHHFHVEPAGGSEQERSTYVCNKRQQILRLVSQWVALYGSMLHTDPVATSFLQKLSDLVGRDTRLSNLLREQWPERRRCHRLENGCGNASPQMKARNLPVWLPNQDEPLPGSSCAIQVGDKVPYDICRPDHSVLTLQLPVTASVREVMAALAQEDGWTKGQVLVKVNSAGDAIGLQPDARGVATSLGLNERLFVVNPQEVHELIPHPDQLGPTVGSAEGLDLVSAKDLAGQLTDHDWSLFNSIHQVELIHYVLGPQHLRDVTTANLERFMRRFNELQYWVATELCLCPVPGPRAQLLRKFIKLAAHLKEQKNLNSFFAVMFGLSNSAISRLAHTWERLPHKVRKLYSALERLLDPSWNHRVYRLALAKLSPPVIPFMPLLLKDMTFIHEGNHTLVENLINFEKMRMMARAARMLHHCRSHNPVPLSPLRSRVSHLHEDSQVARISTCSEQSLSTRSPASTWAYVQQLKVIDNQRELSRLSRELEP
In short: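 Nucleotide exchange uses 100 nM EPAC1, 250 nM RAP1B-BODIPY-GDP and 50 uM GDP, with compounds in a concentration-titration series. After 5 min at room temperature, fluorescence (480 nm ex/540 nm em) is read every 5 min for 30 min. Data are normalized to control ATA and DMSO.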

[2] = target: Rap guanine nucleotide exchange factor 3 (Homo sapiens) (UniProt O95398); experiment: Confirmatory qHTS for agonist of cAMP-regulated guanine nucleotide exchange factor 3 (EPAC1) (AID 1645881); further: nearly all actives have a fitted effect of over 75% in size; further: potency means the concentration at half of the fitted maximal effect;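 on activation: EPAC1 catalysed release of BODIPY-GDP from Rap1B seen as fluorescence loss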
[3] = target: Rap guanine nucleotide exchange factor 4 (Homo sapiens) (UniProt Q8WZA2); experiment: Confirmatory qHTS for agonist of cAMP-regulated guanine nucleotide exchange factor 4 (EPAC2) (AID 1645884);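 further: nucleotide exchange releases bodipy-GDP from Rap1 and this lowers its fluorescence; nearly all actives have a fitted effect of over 65% in size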; further: potency means the concentration at half of the fitted maximal effect
Rap guanine nucleotide exchange factor 4 (Homo sapiens), sequence (Q8WZA2 whole entry, looked up): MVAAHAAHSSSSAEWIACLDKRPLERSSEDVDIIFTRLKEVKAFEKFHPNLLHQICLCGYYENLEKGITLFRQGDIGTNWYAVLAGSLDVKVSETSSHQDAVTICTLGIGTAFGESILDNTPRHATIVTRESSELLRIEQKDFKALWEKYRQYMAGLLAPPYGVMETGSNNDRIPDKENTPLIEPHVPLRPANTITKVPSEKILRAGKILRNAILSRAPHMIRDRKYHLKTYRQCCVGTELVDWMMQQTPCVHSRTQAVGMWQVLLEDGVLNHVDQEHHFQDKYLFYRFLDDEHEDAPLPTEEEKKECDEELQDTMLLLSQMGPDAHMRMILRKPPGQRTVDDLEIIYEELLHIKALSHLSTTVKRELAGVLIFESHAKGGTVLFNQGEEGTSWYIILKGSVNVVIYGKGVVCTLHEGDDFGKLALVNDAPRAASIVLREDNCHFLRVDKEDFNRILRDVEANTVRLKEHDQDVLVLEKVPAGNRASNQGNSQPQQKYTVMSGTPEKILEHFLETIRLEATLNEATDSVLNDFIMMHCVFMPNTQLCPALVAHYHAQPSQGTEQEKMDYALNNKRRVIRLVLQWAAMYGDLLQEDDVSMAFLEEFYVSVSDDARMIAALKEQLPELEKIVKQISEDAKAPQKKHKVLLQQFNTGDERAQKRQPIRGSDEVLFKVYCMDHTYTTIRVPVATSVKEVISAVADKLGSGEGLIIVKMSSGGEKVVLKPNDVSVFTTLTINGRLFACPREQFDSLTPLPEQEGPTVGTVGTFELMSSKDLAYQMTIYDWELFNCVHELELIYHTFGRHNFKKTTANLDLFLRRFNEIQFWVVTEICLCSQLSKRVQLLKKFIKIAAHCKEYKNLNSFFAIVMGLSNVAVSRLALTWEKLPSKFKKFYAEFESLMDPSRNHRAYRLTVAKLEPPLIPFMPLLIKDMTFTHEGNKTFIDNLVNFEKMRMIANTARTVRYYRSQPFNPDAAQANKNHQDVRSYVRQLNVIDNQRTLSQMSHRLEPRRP

[4] = target: Rap guanine nucleotide exchange factor 4 (Homo sapiens) (UniProt Q8WZA2); experiment: Confirmatory qHTS for antagonist of cAMP-regulated guanine nucleotide exchange factor 4 (EPAC2) (AID 1645885); further: nearly all actives have a fitted effect of over 25% in size; further: potency means the concentration at half of the fitted maximal effect
[5] = target: Rap guanine nucleotide exchange factor 3 (Homo sapiens) (UniProt O95398); experiment: Counterscreen qHTS for antagonist of cAMP-regulated guanine nucleotide exchange factor 3 (EPAC1) (AID 1645888);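 further: fluorescence loss as bound BODIPY-GDP is released from Rap1B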
In short: (§1)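 Rap1B-BODIPY-GDP 250 nM + GDP 50 uM; cpds 7-pt, final 9.74 nM–152 uM (activator mode) or from 7.32 nM upwards (inhibitor mode); RT; FI 480/540 nm at 5 and 30 min, then ± cAMP, reread.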

[6] = target: Rap guanine nucleotide exchange factor 3 (Homo sapiens) (UniProt O95398); experiment: Counterscreen qHTS for agonist of cAMP-regulated guanine nucleotide exchange factor 3 (EPAC1) (AID 1645889); further: nearly all actives have a fitted effect of over 40% in size; further: potency means the concentration at half of the fitted maximal effect
In short: as §1

Row | Structure (SMILES) | Potency [1] | Potency [2] | Potency [3] | Potency [4] | Potency [5] | Potency [6] | activation [3] | activity change, negative = inhibition [5] | activation [6]
1 | CCOC(=O)C1CCCN(C(=O)C(C)(C)Oc2ccc(Cl)cc2)C1 (configuration not stated) | inactive | inactive | inactive | inactive | inactive | inactive | – | – | –
2 | CCCc1cc(=O)oc2c3c(cc(OCC(=O)NCc4ccccn4)c12)OC(C)(C)CC3 | inactive | inactive | inactive | inactive | inactive | inactive | – | – | –
3 | CC(=O)N1CCc2cc(CNC(=O)c3ccccc3Br)ccc21 | inactive | inactive | inactive | inactive | inactive | inactive | – | – | –
4 | O=C(COC(=O)c1ccc2c(c1)OCO2)NC1CCS(=O)(=O)C1 (configuration not stated) | inactive | inactive | inactive | inactive | inactive | inactive | – | – | –
5 | CC1(Cc2ccc(Cl)cc2)C(=O)Nc2ccc(-c3cccnc3)cc21 (configuration not stated) | inactive | inactive | inactive | inactive | inactive | inactive | – | – | –
6 | CCOC(=O)c1sc2nc(-c3ccco3)c3c(c2c1N)CC(C)(C)OC3 | 44.7 µM (active) | inactive | – | inactive | – | – | 7.15% [at 17.1 µM, percent relative to cAMP agonist control] | -5.49% [at 30.8 µM] | 25.5% [at 30.8 µM]
7 | CCOc1c(O)ccc(/C=C2\SC(=S)NC2=O)c1[N+](=O)[O-] | 37.9 µM (active) | inactive | inactive | inactive | inactive | inactive | – | – | –
8 | N#Cc1c(/N=C/c2ccco2)sc2c1CCC2 | inactive | inactive | – | inactive | – | – | 2.45% [at 17.1 µM, percent relative to cAMP agonist control] | 0.743% [at 30.8 µM] | 7.28% [at 30.8 µM]
9 | CC(C)(C)c1nc(-c2ccccc2)nc2c1OCCC2 | inactive | inactive | inactive | inactive | inactive | inactive | – | – | –
10 | O=C1C=C(N2CCOCC2)c2ccccc2C1=O | 39.8 µM (active) | inactive | – | inactive | – | – | -3.17% [at 17.1 µM, percent relative to cAMP agonist control] | -11.6% [at 30.8 µM] | 26.3% [at 30.8 µM]
11 | CN1/C(=C\C=C2/SC(=S)NC2=O)C(C)(C)c2ccccc21 | inactive | 79.4 µM (active) | 79.4 µM (active) | 7.57 µM (active) | inactive | 70.8 µM (active) | – | – | –
12 | CCC(=O)C1=C(c2cccc([N+](=O)[O-])c2)N(C(=O)CC)n2c(nnc2-c2ccccc2)S1 | inactive | inactive | inactive | inactive | inactive | inactive | – | – | –
13 | CCN1/C(=C/C(C)=C/c2sc3ccccc3[n+]2CC)Sc2ccccc21 | 50.1 µM (active) | inactive | – | inactive | – | – | 8.04% [at 17.1 µM, percent relative to cAMP agonist control] | 12.4% [at 30.8 µM] | 12.5% [at 30.8 µM]
14 | O=C(O)c1ccc(/C=N/N2CCN(Cc3cccc4ccccc34)CC2)cc1 | inactive | inactive | – | inactive | – | – | 4.54% [at 17.1 µM, percent relative to cAMP agonist control] | -6.71% [at 30.8 µM] | 4.41% [at 30.8 µM]
15 | COc1cccc(-n2nnc3c(=O)n(C/C=C/c4ccccc4)cnc32)c1 | inactive | inactive | – | inactive | – | – | 6.54% [at 17.1 µM, percent relative to cAMP agonist control] | 2.95% [at 30.8 µM] | 17.3% [at 30.8 µM]
16 | CCc1cccc2cc3c(N)c(C(=O)Nc4ccc(S(=O)(=O)N5CCCC5)cc4)sc3nc12 | 75.7 µM (active) | inactive | inactive | 67.5 µM (active) | inactive | inactive | – | – | –
17 | COc1ccc(N(C)S(=O)(=O)c2cccc3nsnc23)cc1 | inactive | inactive | inactive | inactive | inactive | inactive | – | – | –
18 | O=C1/C(=C/c2ccc(F)cc2)SC(=S)N1NS(=O)(=O)c1ccccc1 | 16.9 µM (active) | inactive | inactive | inactive | inactive | inactive | – | – | –
19 | COc1ccc(N2CCN(C(=O)c3cc(C)on3)CC2)cc1 | inactive | inactive | inactive | inactive | inactive | inactive | – | – | –
20 | C[n+]1cc(C(=O)N2CCCCC2)ccc1/C=C/c1c[nH]c2ccccc12 | inactive | 89.1 µM (active) | – | inactive | – | – | 10.6% [at 17.1 µM, percent relative to cAMP agonist control] | -7.76% [at 30.8 µM] | 14.5% [at 30.8 µM]
21 | Cc1ccc(C2=NOC(=O)/C2=C\c2ccc(C)o2)cc1 | 75.7 µM (active) | inactive | inactive | inactive | inactive | inactive | – | – | –

Row | Structure (SMILES) | Potency [1] | Potency [2] | Potency [3] | Potency [4] | Potency [5] | Potency [6] | activation [3] | activity change, negative = inhibition [5] | activation [6]
22 | COc1ccc(C/C(C)=N/NC(=O)c2cccnc2)cc1 | inactive | inactive | – | inactive | – | – | -0.201% [at 17.1 µM, percent relative to cAMP agonist control] | -16% [at 30.8 µM] | 7.53% [at 30.8 µM]
23 | COc1ccccc1C1SCCN1S(C)(=O)=O (configuration not stated) | inactive | inactive | inactive | inactive | inactive | inactive | – | – | –
24 | CCc1nc(C)cn1S(=O)(=O)c1cc(C)c(OC)cc1C | inactive | inactive | inactive | inactive | inactive | inactive | – | – | –
25 | O=c1oc(-c2ccccc2)c(-c2ccccc2)c2ccccc12 | inactive | inactive | inactive | inactive | inactive | inactive | – | – | –
26 | O=c1c2sccc2nc(SCc2cc(=O)n3cc(Cl)ccc3n2)n1Cc1ccccn1 | inactive | inactive | inactive | inactive | inactive | inactive | – | – | –
27 | CC(=N\NC(=O)c1ccccc1)/C(=N/O)C(=O)Nc1ccccc1 | 3.16 µM (active) | inactive | – | inactive | – | – | 7.97% [at 17.1 µM, percent relative to cAMP agonist control] | 9.03% [at 30.8 µM] | 27.9% [at 30.8 µM]
28 | O=C1NN(c2ccccc2)C(=O)/C1=C/c1ccc(Sc2cccc3ccccc23)o1 | 17.8 µM (active) | inactive | – | inactive | – | – | 3.36% [at 17.1 µM, percent relative to cAMP agonist control] | -8.41% [at 30.8 µM] | 23.8% [at 30.8 µM]
29 | COC(=O)CSc1nc2c(c(=O)n(C)c(=O)n2C)n1CCCc1ccccc1 | inactive | inactive | – | inactive | – | – | 4.31% [at 17.1 µM, percent relative to cAMP agonist control] | -3.64% [at 30.8 µM] | 0.96% [at 30.8 µM]
30 | CCC(NS(=O)(=O)c1ccc2c(c1)NC(=O)C(C)C(=O)N2)c1cccs1 (configuration not stated) | inactive | inactive | inactive | inactive | inactive | inactive | – | – | –
31 | C#Cc1ccc([C@@H]2C=C(C(=O)NCc3nc4ccccc4[nH]3)O[C@H](OCC)[C@H]2CCCO)cc1 | inactive | inactive | – | inactive | – | – | 7.11% [at 17.1 µM, percent relative to cAMP agonist control] | -6.31% [at 30.8 µM] | 30.9% [at 30.8 µM]
32 | Cc1ccc(C(CCN(Cc2ccccc2)C(=O)c2ccco2)c2ccco2)cc1 (configuration not stated) | 37.9 µM (active) | inactive | inactive | 53.6 µM (active) | inactive | inactive | – | – | –
33 | Cc1nn(CC(=O)N(C)C2CCS(=O)(=O)C2)c(C)c1[N+](=O)[O-] (configuration not stated) | inactive | inactive | – | inactive | – | – | 2.8% [at 17.1 µM, percent relative to cAMP agonist control] | -13.2% [at 30.8 µM] | 30.9% [at 30.8 µM]
34 | CCOC(=O)c1cc(C(C)(C)C)nc(SC)c1C#N | inactive | inactive | inactive | inactive | inactive | inactive | – | – | –
35 | Cc1c(C(=O)N2CCCCC2)oc2ccc(Br)cc12 | inactive | inactive | inactive | inactive | inactive | inactive | – | – | –
36 | CC(=O)NC(c1ccc(C)cc1)c1cc(Cl)c2cccnc2c1O (configuration not stated) | inactive | inactive | inactive | inactive | inactive | inactive | – | – | –
37 | COc1ccc(N(C)C(=O)c2oc(=O)c3ccccc3c2-c2ccc(C)cc2)c(OC)c1 | inactive | inactive | inactive | inactive | inactive | inactive | – | – | –
38 | O=C1Nc2c(Cl)cc(Cl)cc2C1=O | inactive | inactive | inactive | inactive | inactive | 31.6 µM (active) | – | – | –
39 | CC1CCCCN1C(=O)COC(=O)c1cc([N+](=O)[O-])ccc1N1CCOCC1 (configuration not stated) | inactive | inactive | inactive | inactive | inactive | inactive | – | – | –
40 | CN(Cc1ccccc1N1CCCC1)C(=O)c1cc2ccccc2o1 | inactive | inactive | – | inactive | – | – | 4.19% [at 17.1 µM, percent relative to cAMP agonist control] | -10.5% [at 30.8 µM] | 17.8% [at 30.8 µM]
41 | COc1cc(/C=C2\SC(=O)N(c3ccccc3Cl)C2=O)cc([N+](=O)[O-])c1O | 47.8 µM (active) | inactive | inactive | 42.6 µM (active) | inactive | inactive | – | – | –
42 | Cc1cc2oc(=O)c3c(c2cc1OC(=O)c1ccco1)CCCC3 | inactive | inactive | inactive | inactive | inactive | inactive | – | – | –
